# Assay outcomes: PubChem BioAssay, National Center for Advancing Translational Sciences (NCATS)
# NPSR antagonist – qHTS Assay for Antagonists of the Neuropeptide S Receptor: cAMP Signal Transduction; 1% of 220,000 active; Q6W5P4; CHO-NPSR cells, cAMP TR-FRET, antagonist mode; Potency, µM (highest dose often 38.3 µM), for the others: at the top dose activity change, negative = inhibition, most hits filed as inhibitors; note: potency is the fitted concentration of half-maximal effect; nearly all actives have a fitted effect of over 50% in size
# Target sequence (Q6W5P4 whole entry, looked up): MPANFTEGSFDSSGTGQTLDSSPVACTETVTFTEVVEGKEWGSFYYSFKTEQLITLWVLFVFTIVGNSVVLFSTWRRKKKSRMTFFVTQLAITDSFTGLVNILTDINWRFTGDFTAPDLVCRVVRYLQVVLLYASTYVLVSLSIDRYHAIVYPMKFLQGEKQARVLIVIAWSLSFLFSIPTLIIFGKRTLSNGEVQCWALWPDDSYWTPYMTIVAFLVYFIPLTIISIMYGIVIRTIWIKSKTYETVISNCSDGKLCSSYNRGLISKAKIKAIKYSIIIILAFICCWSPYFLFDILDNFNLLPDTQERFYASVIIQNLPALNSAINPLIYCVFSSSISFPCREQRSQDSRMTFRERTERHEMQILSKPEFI
# HPGD inh – qHTS Assay for Inhibitors of HPGD (15-Hydroxyprostaglandin Dehydrogenase); 15-hydroxyprostaglandin dehydrogenase [NAD(+)] (Homo sapiens), P15428; purified HPGD, NADH fluorescence kinetic, PGE2 substrate; Potency, µM, for the others: at the highest dose activity change, negative = inhibition, actives largely listed as inhibitors; 4.3% of 150,000 active; AID 894, 2007; active = well fitted inhibition curve with a large enough effect, not every such curve was filed as active; inconclusive = small, poorly fitted or top-dose-only effect, or another doubt; inactive = no such curve, though single readings can be large or run the other way; note: potency is the fitted concentration of half-maximal effect
# Target sequence (P15428 whole entry, looked up): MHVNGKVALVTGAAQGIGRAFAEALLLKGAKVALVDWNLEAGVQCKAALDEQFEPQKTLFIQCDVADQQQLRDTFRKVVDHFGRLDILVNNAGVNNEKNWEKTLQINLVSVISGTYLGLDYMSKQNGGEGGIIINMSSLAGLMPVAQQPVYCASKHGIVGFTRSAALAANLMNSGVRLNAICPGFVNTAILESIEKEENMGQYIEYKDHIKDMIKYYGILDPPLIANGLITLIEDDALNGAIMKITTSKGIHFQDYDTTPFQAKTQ
#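 NADH formation kinetics: reaction with 30 uM PGE2 and 1 mM NAD+ (final), 20 nM enzyme, Tris-HCl pH 8 with Tween 20, after 15 min compound preincubation at room temperature. Fluorescence change, last versus first of five reads.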
# ALOX12 inhib – qHTS Assay for Inhibitors of 12-hLO (12-human lipoxygenase); Potency, µM (top dose mostly 57.1 µM), without a hit: at the top dose activity change, negative = inhibition, hits mostly inhibitors; Polyunsaturated fatty acid lipoxygenase ALOX12 (Homo sapiens), P18054; 0.12% of 150,000 active; purified 12-hLO, xylenol orange hydroperoxide absorbance; note: potency is the fitted concentration of half-maximal effect; nearly all actives have a fitted effect of over 55% in size
#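 Purified human 12hLO (150 nM), preincubated 15 min with compound, then 40 uM arachidonic acid for 30 min, room temperature, Hepes pH 7.0 with 0.01% Triton X-100. Hydroperoxide detected by ferrous iron/xylenol orange; 573/405 nm absorbance ratio gives reaction progress.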
# IMPase Li cell – qHTS Assay for Identifying the Cell-Membrane Permeable IMPase Inhibitors: Potentiation with Lithium. CHO-M1 cells, IP1 TR-FRET (IP-One), carbachol + lithium. 0.35% of 210,000 active. Potency, µM (doses to about 59.4 µM), for the others: at the highest dose activity, negative = IMPase inhibition, most hits filed as inhibitors;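 note: IP1 builds up when IMPase is blocked and the TR-FRET signal falls; potency is the fitted concentration of half-maximal effect; plate controls were basal vehicle for no effect and high inhibitor control for full effect; nearly all actives have a fitted effect of over 50% in size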
#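 CHO-M1, 2000 cells/well, 16–30 h culture; cpd + low Li+, 30 min 37C; lysis with d2-IP1/Eu-anti-IP1 Ab, 10 min RT; TR-FRET 665/620 ratio and 620 channel; AC50 via Hill.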
# IMPase inh – qHTS Assay for Identifying the Cell-Membrane Permeable IMPase Inhibitors; Inositol monophosphatase 1 (Rattus norvegicus), P97697; CHO-M1 cells, IP1 accumulation, HTRF TR-FRET ratio; 120,000 tested, under 10 active; inhibition (IP1 accumulation), % at 46.1 µM; active = well fitted curve in the direction sought with a large enough effect in the signal ratio, not every such curve was filed as active; inconclusive = small, poorly fitted or top-dose-only effect, or a change in a side signal; inactive = no such curve, though single readings can be large or run the other way; the % refers to the signal ratio;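 note: cells stimulated with carbachol in lithium chloride buffer; plate controls were DMSO basal wells for no effect and reference inhibitor wells for full effect; higher means more IMPase inhibition seen as more IP1 and lower FRET ratio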
#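 In this qHTS, compounds (final up to 46 uM) act on CHO-M1 cells that are then activated through the M1 receptor with carbachol, in pH 7.4 buffer containing 50 mM LiCl, for 30 min. IP1 accumulation is quantified by the IP-One immunoassay.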
# ALDH1A1 inh – qHTS Assay for Inhibitors of Aldehyde Dehydrogenase 1 (ALDH1A1) | Aldehyde dehydrogenase 1A1 (Homo sapiens), P00352 | Purified ALDH1A1, NADH fluorescence, propionaldehyde substrate | Potency, µM (top dose mostly 75.3 µM), for inactives: at the highest dose activity, negative = inhibition, usual class: inhibitors | 7.3% of 220,000 active | AID 1030, 2008; active = well fitted inhibition curve with a large enough effect, not every such curve was filed as active; inconclusive = small, poorly fitted or top-dose-only effect, or another doubt; inactive = no such curve, though single readings can be large or run the other way;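 note: potency is the fitted concentration of half-maximal effect; plate controls were no enzyme wells and a reference inhibitor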
# * hit, by the source's call; ? = inconclusive; . = not tested or not shown; [ ] = another dose, or the depositor's remark. A selection: hits, their analogues and other compounds. The true share with any hit is near 8.9%. Unless noted, calls come from the whole dose curve; as a rule, active = well fitted curve in the direction sought with a large enough effect; inconclusive = small, poorly fitted or top-dose-only effect, or another doubt; inactive = no such curve, though single readings can be large; an effect the other way counts as inactive or inconclusive. Unless noted, % is set by controls: 0 for no effect and ±100 for the full control effect.
SMILES,NPSR antagonist,HPGD inh,ALOX12 inhib,IMPase Li cell,IMPase inh,ALDH1A1 inh
Cc1ccc(S(=O)(=O)NCCC(=O)Nc2nnc(C3CC3)s2)cc1C,-14%[46.1 µM],-9%,1%,17%[38.3 µM],-8,18µM*
Cc1cccc(-c2n[nH]c(=S)n2/N=C/c2ccc(C)o2)c1,-7%,16µM*,1%,10%,.,?
CC(C)(C)c1cc(CNC2CS(=O)(=O)C[C@@H]2O)cc(C(C)(C)C)c1O (stereo partly specified),-13%[46.1 µM],-3%,-27%,-11%[38.3 µM],2,13µM*
CC(C)CC(c1nnnn1Cc1ccccc1)N1CCC(C(N)=O)CC1 (stereo unspecified),9%[46.1 µM],1%,0%,2%,22,-5%
COc1ccc(-n2c(Cc3cccn3C)nnc2SCC(=O)Nc2ccc(Cl)cc2)cc1,?,-11%,-15%,37%[38.3 µM],0,4µM*
COCCNC(=O)Cc1cn(C)c2ccccc12,-6%[46.1 µM],-5%,2%,31%[38.3 µM],0,5%
CC(C#N)Sc1nc2ccccc2c(=O)n1-c1ccccc1 (stereo unspecified),-14%[46.1 µM],-5%,0%,8%[38.3 µM],-1,4.5µM*
Cc1ccc(/C=N/NC(=O)c2ccccn2)s1,2%,-22%,-1%,-7%,.,-8%
COc1ccc(NC(=O)c2cc(C(C)C)on2)c(OC)c1,-6%[46.1 µM],?,-6%,28%[38.3 µM],3,4µM*
CC(C)c1onc(C(=O)NCc2cccs2)c1[N+](=O)[O-],8%,.,.,-5%,.,1%
O=C(CSCc1c(F)cccc1Cl)NCCSCc1ccco1,-7%,.,.,-3%,.,?
Cc1cc(C)cc(N2C(=O)C3NN=C(C(=O)OCc4ccccc4)C3C2=O)c1 (stereo unspecified),11%,-9%,1%,0%,.,4%
O=S(=O)(NCCSc1ccccc1)c1ccc2c(c1)OCCO2,-1%[46.1 µM],-17%,-5%,13%[38.3 µM],-6,0.56µM*
C=CCN=c1scc(-c2ccco2)n1/N=C/c1ccc(O)c(O)c1O,-25%,.,.,.,.,.
COc1cc(C2CC(=O)n3c(nc4ccccc43)S2)cc(OC)c1OC (stereo unspecified),1%,-9%,4%,9%,-5,?
N#Cc1ccccc1Sc1ccccc1C(=O)OCC(=O)N1CCN(C(=O)c2ccco2)CC1,-8%[46.1 µM],?,0%,3%[38.3 µM],10,14µM*
COc1ccc(-c2ccc(-c3nc4c(c(=O)[nH]c(=O)n4Cc4ccccc4)n3C)o2)c([N+](=O)[O-])c1,4%,28µM*,-1%,-5%,.,1%
COC(=O)c1ccc(-c2nn(C)c(=O)c3ccccc23)cc1,5%[46.1 µM],?,0%,19%[38.3 µM],-8,?
CCN1C(=O)/C(=C2\SC(=S)N(CCCOC)C2=O)c2ccccc21,5%[46.1 µM],-3%,-2%,1%[38.3 µM],1,10%
CCc1cc(-c2n[nH]c(=S)n2CC)cs1,3%,-28%,-6%,0%,.,?
COc1ccc(CC(=O)Nc2ccc3c(c2)CCC3)cc1OC,?,-7%,-7%,22%[38.3 µM],9,-7%
Cc1ccccc1C1c2[nH]c3ccccc3c2CCN1C(=O)c1ccc(=O)n(C)n1 (stereo unspecified),42%,.,.,19%,.,32µM*
CC(C)(C)c1ccc(-c2nnc(SCC(=O)Nc3sc4c(c3C#N)CCCC4)o2)cc1,1%,-1%,-3%,13%,.,0%
COc1cc(-c2coc3cc(OC)c(OC)c(OC)c3c2=O)cc(OC)c1OC,.,-5%,-1%,0%,.,3%
CCOc1ccc(NC(=O)CSc2nc(-c3cccs3)cc(C(F)(F)F)c2C#N)cc1,.,.,.,.,3,.
SMILES,NPSR antagonist,HPGD inh,ALOX12 inhib,IMPase Li cell,IMPase inh,ALDH1A1 inh
Cc1ccc(C(=O)N/C(=C\c2sccc2C)C(=O)NCc2ccncc2)cc1,6%,-2%,0%,-6%,3,-3%
COc1ccc(CC(=O)Nc2cc(C)on2)cc1,0%[46.1 µM],-6%,-4%,15%[38.3 µM],-11,0%
COc1ccc(N=Cc2nc(-c3ccccc3)oc2OC(=O)c2ccccc2)cc1,-29%,22µM*,-2%,4%,.,?
CC(=O)c1cccc(NC(=O)Nc2ccc(C(=O)N3CCOCC3)cc2)c1,-8%[46.1 µM],13µM*,-3%,-4%,-1,?
CNC(=O)CCc1nc(-c2ccc(C(C)(C)C)cc2)no1,-5%[46.1 µM],-17%,1%,-2%[38.3 µM],2,-2%
Cc1cccc(-n2nnnc2SCC(=O)c2cc(C)n(CC3CCCO3)c2C)c1 (stereo unspecified),-19%[46.1 µM],-10%,0%,4%[38.3 µM],16,7.9µM*
BrC(/C=C\c1ccccc1)=N/Nc1nc(N2CCOCC2)nc(N2CCOCC2)n1,-29%,.,.,11%,.,-6%
CC(=O)c1ccc(NC(=S)NNC(=O)NC2CCCCC2)cc1,-4%,.,.,5%,.,1µM*
COc1ccc(-n2cnnc2SCC(=O)c2ccc(S(=O)(=O)N3CCOCC3)cc2)cc1,-24%[46.1 µM],-12%,2%,-32%[38.3 µM],-3,1.4µM*
O=C(NNC(=O)c1sc2ccccc2c1Cl)Nc1ccc(Cl)cc1,-12%[46.1 µM],-8%,-1%,-16%[38.3 µM],-4,8.9µM*
CC/C=C\C/C=C\C/C=C\CCCCCCCCCC(=O)O,.,-6%,0%,-5%,.,2%
O=C(/C(=C/c1ccc(Cl)cc1)c1nc2ccccc2[nH]1)c1cccs1,2µM*,?,-9%,58%[38.3 µM],7,?
CC1(C)CC(C(N)=S)CCO1 (stereo unspecified),-17%,.,.,.,.,0%
COc1ccccc1-c1cc(-c2ccccc2)nc(SC(C(N)=O)c2ccccc2)c1C#N (stereo unspecified),?,?,-5%,7.9µM*,?,?
CCOC(=O)c1cnc(SC)nc1Sc1ccccc1Cl,-6%[46.1 µM],16µM*,0%,35%[38.3 µM],11,6%
Cc1c(C(=O)N2CCN(C)CC2)oc2c1C(=O)CC(C)(C)C2,4%[46.1 µM],-11%,-11%,10%[38.3 µM],-4,22µM*
COc1cc(NC(=O)c2cc(-c3cccnc3)nc3ccc(Br)cc23)cc(OC)c1,-49%,.,.,-19%,.,10%
C=CCN1C(=O)C(O)(CC(=O)c2ccc(N)cc2)c2ccccc21 (stereo unspecified),-26%[46.1 µM],-13%,-1%,-3%[38.3 µM],11,5.6µM*
C=CCn1c(SCC(=O)c2cc(C)n(CCOC)c2C)nc2sc(C)c(C)c2c1=O,-12%[46.1 µM],?,-8%,35%[38.3 µM],4,25µM*
O=C(c1ccccc1)c1ccc(N2CCNCC2)cc1,-8%[46.1 µM],-6%,4%,21%[38.3 µM],-1,28µM*
Cc1nn(C)cc1S(=O)(=O)NC1CCCC1,17%,.,.,-6%,.,-1%
